Shown are actives, neighbours in structure and some others; about 2.3% of the full set was active somewhere.
PTHR1 ag – agonists of human PTHR1 parathyroid hormone receptor; HEK293 GP2 PTHR1 cells, GloSensor cAMP luminescence, 1 h; actives 0.075% (n = 410,000); Potency, µM (top dose mostly 115 µM), without a hit: at the highest dose activation, actives largely listed as activators; also: nearly all actives have a fitted effect of over 55% in size
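HEK-293-derived GP2 cells expressing PTHR1 and a GloSensor cAMP reporter, 3,000/well, plated overnight, given luciferin plus IBMX (each 0.5 mM as added) for 1 h at 37 °C, then compound for 1 h at 37 °C. Luminescence was read after 15 min at room temperature.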
GRP78 ERSR act – ER stress response induction in glioma. U87-MG GRP78 promoter luciferase reporter, 16 h. Potency, µM, without a hit: at the top dose activation, most hits filed as activators. actives 0.02% (n = 420,000). AID 602332; also: series mostly up to about 76 µM; % of control where 0% means no effect; nearly all actives have a fitted effect of over 35% in size
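Stably transfected U87-MG glioma cells carrying a GRP78-based luciferase sensor; 16 h compound incubation. Luminescence end-point read 10 min after Bright-Glo addition at room temperature.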
ALOX12 inh – blocks human arachidonate 12S-lipoxygenase; purified 12hLO, xylenol orange hydroperoxide absorbance; Potency, µM (titrated, usually from 108 µM), for inactives: at the top dose activity change, negative = inhibition, most hits filed as inhibitors; actives 1.1% (n = 580,000); AID 1671190; also: % is scaled to controls: 0 for no effect and ±100 for the full control effect
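Purified human 12hLO (150 nM final) in 25 mM Hepes, 0.01% Triton X-100, pH 7.0 was preincubated 15 min at room temperature with compound. Then 40 uM arachidonic acid was added, 30 min. Hydroperoxide was read by Fe-XO absorbance ratio 573/405 nm.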
GLS inhibitor – inhibitors of human glutaminase (GLS); GLS enzymatic activity, qHTS titration; O94925; Potency, µM (highest dose often 45.5 µM), for the others: at the highest dose activity change, negative = inhibition, actives largely listed as inhibitors; actives 0.21% (n = 410,000); AID 624170; also: % is scaled to controls: 0 for no effect and ±100 for the full control effect
Target sequence (O94925 whole entry, looked up): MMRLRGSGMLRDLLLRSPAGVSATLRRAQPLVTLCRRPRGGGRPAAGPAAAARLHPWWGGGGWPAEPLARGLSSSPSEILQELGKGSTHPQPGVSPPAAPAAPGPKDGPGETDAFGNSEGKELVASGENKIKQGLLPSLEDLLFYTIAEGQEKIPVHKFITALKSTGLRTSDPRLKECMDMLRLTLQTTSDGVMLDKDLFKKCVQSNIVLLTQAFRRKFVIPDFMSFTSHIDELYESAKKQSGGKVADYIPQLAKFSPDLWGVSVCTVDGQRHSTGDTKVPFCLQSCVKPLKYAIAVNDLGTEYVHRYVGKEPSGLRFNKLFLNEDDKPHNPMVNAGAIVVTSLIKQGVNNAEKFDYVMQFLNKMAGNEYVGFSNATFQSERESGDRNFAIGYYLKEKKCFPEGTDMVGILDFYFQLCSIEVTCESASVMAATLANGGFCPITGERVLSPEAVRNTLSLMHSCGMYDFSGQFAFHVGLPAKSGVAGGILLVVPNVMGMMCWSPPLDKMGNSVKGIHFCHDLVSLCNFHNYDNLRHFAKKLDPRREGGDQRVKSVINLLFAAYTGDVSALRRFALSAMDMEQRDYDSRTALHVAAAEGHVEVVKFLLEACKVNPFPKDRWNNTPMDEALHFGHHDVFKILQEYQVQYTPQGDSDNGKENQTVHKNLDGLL
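hKGA; 45 mM KH2PO4 pH 8.2 + 0.02% Tween-20; cpd via pin tool; 1 mM Gln soln; GluOx/HRP/Amplex Red; RT 30 min; fluor. t0 & final.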
GLP1R inv ag – GLP-1 receptor (human) inverse agonism; P43220; HEK293 GLP-1R CRE-luciferase, luminescence, 24 h; GLP-1R form is constitutively active; Potency, µM (doses to about 38.3 µM), for inactives: at the top dose activity change, negative = inhibition, most hits filed as inhibitors; actives 1.6% (n = 410,000); AID 624417; also: % is scaled to controls: 0 for no effect and ±100 for the full control effect; nearly all actives have a fitted effect of over 55% in size
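Inverse agonism was detected as reduced cAMP-driven luciferase luminescence after 24 h compound treatment. The cells were HEK293 clones expressing constitutively active human GLP-1R with the reporter. Reporter-only and GPR119 cell lines served as counterscreen controls.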
GLP1R ag – GLP-1 receptor (human) agonism | actives 0.007% (n = 380,000) | HEK293 GLP-1R CRE-luciferase, luminescence, 4-6 h; cells express a hypersensitive GLP-1R form | P43220 | Potency, µM (series often up to 45.6 µM), for inactives: top-dose activation, most hits filed as activators; also: % of control where 0% means no effect
* hit, by the source's call; ! = a repeat was not active; [ ] = dose if it differs, or a comment. Calls follow the shape of the dose curve; as a rule, active = well fitted curve in the direction sought with a large enough effect; inconclusive = small, poorly fitted or top-dose-only effect, or another doubt; inactive = no such curve, though single readings can be large; an effect the other way counts as inactive or inconclusive. Potency is read from the fitted curve at half-maximal effect.

Screening Cc1ccc(N2CCNCC2C)cc1 (centres undefined) returned PTHR1 ag -17%, GRP78 ERSR act -5%, ALOX12 inh -5%, GLS inhibitor 26%, GLP1R inv ag -21% and GLP1R ag 4%.
CC1=C(C(=O)O)N2C(=O)C(NC(=O)CCCC(=O)O)C2SC1 (centres undefined) was read as PTHR1 ag inactive, GRP78 ERSR act -3%, ALOX12 inh 28µM*, GLS inhibitor 16%, GLP1R inv ag -1% and GLP1R ag -1%.
Screening CCn1cc2nc(SCc3cc(C)ccc3C)n(Cc3ccc(OC)cc3)c(=O)c2n1 returned PTHR1 ag -3%, GRP78 ERSR act -2%, ALOX12 inh -25%, GLS inhibitor -16% and GLP1R inv ag inconclusive.
`CCOc1ccccc1N=C1SCCCN1C` gave PTHR1 ag inactive, GRP78 ERSR act -6%, ALOX12 inh 7.1µM*, GLS inhibitor -11%, GLP1R inv ag 0% and GLP1R ag -3%.
For O=C([C@H]1CN2CCC1C[C@@H]2Cn1cc(COc2ccccc2)nn1)N1CCOCC1 (some centres undefined) the results were ALOX12 inh 8%[176 µM].
COC(=O)C1=C(c2ccc(OC(F)(F)F)cc2)C[C@@H]2CC[C@H]1N2C(=O)NCC1CC1 was read as PTHR1 ag -42%, GRP78 ERSR act -3%, ALOX12 inh 3%, GLS inhibitor 16%, GLP1R inv ag 10µM* and GLP1R ag 6%.
For CN1C(=O)/C(=C\c2ccc(Br)s2)C(=O)NC1=S the results were PTHR1 ag -31%, GRP78 ERSR act -6%, ALOX12 inh inconclusive, GLS inhibitor inconclusive, GLP1R inv ag 21% and GLP1R ag 1%.
CCN1CCN(C(=O)Cc2ccc(Nc3ncc(F)c(Nc4ccc(C(=O)Nc5ccccc5Cl)cc4)n3)cc2)CC1 was read as ALOX12 inh 3.9µM*.
Screening COc1cccc(N2C(=O)NC(=O)/C(=C/c3ccc4c5c(cccc35)CC4)C2=O)c1 returned ALOX12 inh 40µM*.
Screening CCN(CC)CC(O)c1ccc(C2CCCC2)cc1 (centres undefined) returned PTHR1 ag inactive, GRP78 ERSR act -3%, ALOX12 inh -4%, GLS inhibitor 1%, GLP1R inv ag 7.1µM* and GLP1R ag -1%.
Screening Cc1nc(-c2ccco2)cc([C@H]2CN3CC[C@H]2C[C@@H]3CNCc2ccccc2)n1 returned ALOX12 inh 67%[176 µM].
CNCC(N)C(=O)O (centres undefined) was read as GRP78 ERSR act -1% and ALOX12 inh 11%.
Screening CCc1ccc(CNCCc2c[nH]c3ccccc23)cc1 returned PTHR1 ag -19%, GRP78 ERSR act -4%, ALOX12 inh 0.89µM*!, GLS inhibitor 21%, GLP1R inv ag inconclusive and GLP1R ag -6%.
CCOC(=O)[C@]12Cc3cc(Cl)ccc3[C@H]1N(C1CCCCC1)C(=O)c1ccccc12 was read as PTHR1 ag -95%, GLS inhibitor 32%, GLP1R inv ag 4.5µM* and GLP1R ag -26%.
`CCOP(=S)(OCC)c1ccc(N(C)C)cc1` gave PTHR1 ag 18µM*, GRP78 ERSR act 3%, ALOX12 inh -8%, GLS inhibitor 7%, GLP1R inv ag -10% and GLP1R ag -2%.
Nc1ccc(N=Nc2ccc(-c3ccc(N=Nc4c(S(=O)(=O)O)cc5cc(S(=O)(=O)O)c(N=Nc6ccccc6)c(O)c5c4N)cc3)cc2)c(N)c1 was read as ALOX12 inh 13%.
Nc1nc(F)nc2c1ncn2[C@@H]1O[C@H](CO)[C@@H](O)[C@@H]1O was read as PTHR1 ag -8%, GRP78 ERSR act -2%, ALOX12 inh 5%, GLS inhibitor 2%, GLP1R inv ag -1% and GLP1R ag -3%.
